Outcome and AC50 data for 19 compounds are collected here from PubChem BioAssay (EPA / NIEHS).

Experiment [1] concerns the target human Protein Tyrosine Phosphatase Non-receptor Type 2 (PTPN2), PTPN2 (gene 5771) (UniProt P17706). Nature of the experiment: NVS_ENZ_hPTPN2: NovaScreen (NVS) Enzymatic Assay for human Protein Tyrosine Phosphatase Non-receptor Type 2 (PTPN2) (AID 2283207). An outline of the steps:
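Activity measured as fluorescence after mobility-shift separation of substrate and product, 1 h after compound. Duplicate single-point 25 uM primary testing, concentration series for actives; inhibition scored as signal loss relative to DMSO baseline.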

Experiment [2] deals with human Protein Tyrosine Phosphatase Non-receptor Type 9 (PTPN9), PTPN9 (gene 5780) (UniProt P43378). Nature of the experiment: NVS_ENZ_hPTPN9: NovaScreen (NVS) Enzymatic Assay for human Protein Tyrosine Phosphatase Non-receptor Type 9 (PTPN9) (AID 2283209). Here is the method: NVS_ENZ_hPTPN9 is a biochemical, single-readout assay that uses extracted gene-proteins from SF9 in a cell-free assay. Measurements were taken 1.33 hours after chemical dosing in a 384-well plate.NVS_ENZ_hPTPN9 is one of one assay component(s) measured or calculated from the NVS_ENZ_hPTPN9 assay. It is designed to make measurements of enzyme activity, a form of enzyme reporter, as detected with fluorescence intensity signals by Fluorescence and electrophoretic mobility shift technology.Data from the assay component NVS_ENZ_hPTPN9 was analyzed into 1 assay endpoint. This assay endpoint, NVS_ENZ_hPTPN9, was analyzed in the positive analysis fitting direction relative to DMSO as the negative control and baseline of activity. Using a type of enzyme reporter, loss-of-signal activity can be used to understand changes in the enzymatic activity as they relate to the gene PTPN9. Furthermore, this assay endpoint can be referred to as a primary readout, because this assay has produced multiple assay endpoints where this one serves a enzymatic activity function. To generalize the intended target to other relatable targets, this assay endpoint is annotated to the phosphatase intended target family, where the subfamily is non-receptor tyrosine phosphatase.
(§1) Binding assays used specific radioligands (tritiated, iodinated) with non-radioactive competitive displacement ligands in agonist or antagonist protocols (as indicated) and various reference compounds and inhibitors to titrate specific binding to receptors and transporters. Most enzyme assays (CYPs, kinases, phosphatases, proteases, HDACs) used recombinant protein and specific substrates (fluorescence mostly, some colorimetric and radioactive) and inhibitors, followed by a biochemical separation of substrate and product. All assays for the biochemical HTS were initially run in duplicate at a single concentration (10 uM for CYP450 assays and 25 uM for all others). Assay-chemical combinations meeting a pre-defined threshold (e.g., 30% inhibition and other criteria defined below) were then run in singleton concentration-response format with maximum concentration of 20 uM for CYPs and 50 uM for all others. Each assay was run with positive and negative controls, and concurrent controls on every plate. The follow-up (secondary) screen tested active chemical-pairs in concentration series, as well as a few additional assays not tested in the primary screen, some selected negative inactives, and several cases re-run in the concentration series for confirmatory purposes.

Experiment [3] concerns the target human Protein Tyrosine Phosphatase Non-receptor Type 6 (PTPN6), PTPN6 (gene 5777) (UniProt P29350). Nature of the experiment: NVS_ENZ_hPTPN6: NovaScreen (NVS) Enzymatic Assay for human Protein Tyrosine Phosphatase Non-receptor Type 6 (PTPN6) (AID 2283210). In short, it runs like this:
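Recombinant human PTPN6 from SF9 cells, enzyme activity followed by fluorescence after mobility-shift separation of substrate and product at 1.33 h. Chemicals first tested at a single 25 uM in duplicate, then confirmed across concentration series; loss of signal relative to DMSO.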

For experiment [4], the target named is human Raf-1 Proto-Oncogene, serine/threonine Kinase (RAF1), RAF1 (gene 5894) (UniProt P04049). Nature of the experiment: NVS_ENZ_hRAF1: NovaScreen (NVS) Enzymatic Assay for human Raf-1 Proto-Oncogene, serine/threonine Kinase (RAF1) (AID 2283216). The method, then:
NVS_ENZ_hRAF1 is a biochemical, single-readout assay that uses extracted gene-proteins in a cell-free assay. Measurements were taken 1 hour after chemical dosing in a 384-well plate.NVS_ENZ_hRAF1 is one of one assay component(s) measured or calculated from the NVS_ENZ_hRAF1 assay. It is designed to make measurements of enzyme activity, a form of enzyme reporter, as detected with fluorescence intensity signals by Fluorescence and electrophoretic mobility shift technology.Data from the assay component NVS_ENZ_hRAF1 was analyzed into 1 assay endpoint. This assay endpoint, NVS_ENZ_hRAF1, was analyzed in the positive analysis fitting direction relative to DMSO as the negative control and baseline of activity. Using a type of enzyme reporter, loss-of-signal activity can be used to understand changes in the enzymatic activity as they relate to the gene RAF1. Furthermore, this assay endpoint can be referred to as a primary readout, because this assay has produced multiple assay endpoints where this one serves a enzymatic activity function. To generalize the intended target to other relatable targets, this assay endpoint is annotated to the kinase intended target family, where the subfamily is serine/threonine kinase.
as §1

Experiment [5] concerns the target human Protein Tyrosine Phosphatase Non-receptor Type 4 (PTPN4), PTPN4 (gene 5775) (UniProt P29074). Nature of the experiment: NVS_ENZ_hPTPN4: NovaScreen (NVS) Enzymatic Assay for human Protein Tyrosine Phosphatase Non-receptor Type 4 (PTPN4) (AID 2283208). In short, it runs like this:
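Screened in duplicate at 25 uM, with hits then titrated to a top concentration of 50 uM. Recombinant Sf9-derived PTPN4 turnover was read by fluorescence with electrophoretic separation, 1.33 h after compound addition. DMSO served as baseline.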

Experiment [6] addresses human Protein Tyrosine Phosphatase Receptor Type B (PTPRB), PTPRB (gene 5787) (UniProt P23467). Nature of the experiment: NVS_ENZ_hPTPRB: NovaScreen (NVS) Enzymatic Assay for human Protein Tyrosine Phosphatase Receptor Type B (PTPRB) (AID 2283211). An outline of the steps: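 Recombinant human PTPRB with a fluorescent substrate, product separated by electrophoretic mobility shift; read 1 h after dosing. Primary screen in duplicate at 25 uM; actives then retested in concentration series; loss of signal versus DMSO.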

In experiment [7] the target is human Protein Tyrosine Phosphatase Receptor Type M (PTPRM), PTPRM (gene 5797) (UniProt P28827). Nature of the experiment: NVS_ENZ_hPTPRM: NovaScreen (NVS) Enzymatic Assay for human Protein Tyrosine Phosphatase Receptor Type M (PTPRM) (AID 2283215). In short, it runs like this: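 Read-out is fluorescence after electrophoretic separation of substrate and product, taken 1.33 h post-dosing with recombinant enzyme. Compounds screened at 25 uM in duplicate, then concentration series for actives; activity as signal loss relative to DMSO.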

Experiment [8] has as its target Tyrosine-protein phosphatase non-receptor type 14 (Homo sapiens) (UniProt Q15678). Nature of the experiment: NVS_ENZ_hPTPN14: NovaScreen (NVS) Enzymatic Assay for human Protein Tyrosine Phosphatase Non-receptor Type 14 (PTPN14) (AID 2283206). An outline of the steps:
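Fluorescent substrate turnover by recombinant human PTPN14 was measured 0.5 h after compound addition, with substrate and product separated by mobility shift. Single-point screening at 25 uM, then concentration-response up to 50 uM for chemicals meeting threshold (e.g., 30% inhibition).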

Experiment [9] addresses human Protein Tyrosine Phosphatase Receptor Type F (PTPRF), PTPRF (gene 5792) (UniProt P10586). Nature of the experiment: NVS_ENZ_hPTPRF: NovaScreen (NVS) Enzymatic Assay for human Protein Tyrosine Phosphatase Receptor Type F (PTPRF) (AID 2283213). Here is the method:
NVS_ENZ_hPTPRF is a biochemical, single-readout assay that uses extracted gene-proteins in a cell-free assay. Measurements were taken 1 hour after chemical dosing in a 384-well plate.NVS_ENZ_hPTPRF is one of one assay component(s) measured or calculated from the NVS_ENZ_hPTPRF assay. It is designed to make measurements of enzyme activity, a form of enzyme reporter, as detected with fluorescence intensity signals by Fluorescence and electrophoretic mobility shift technology.Data from the assay component NVS_ENZ_hPTPRF was analyzed into 1 assay endpoint. This assay endpoint, NVS_ENZ_hPTPRF, was analyzed in the positive analysis fitting direction relative to DMSO as the negative control and baseline of activity. Using a type of enzyme reporter, loss-of-signal activity can be used to understand changes in the enzymatic activity as they relate to the gene PTPRF. Furthermore, this assay endpoint can be referred to as a primary readout, because this assay has produced multiple assay endpoints where this one serves a enzymatic activity function. To generalize the intended target to other relatable targets, this assay endpoint is annotated to the phosphatase intended target family, where the subfamily is receptor tyrosine phosphatase.
Binding assays used specific radioligands (tritiated, iodinated) with non-radioactive competitive displacement ligands in agonist or antagonist protocols (as indicated) and various reference compounds and inhibitors to titrate specific binding to receptors and transporters. Most enzyme assays (CYPs, kinases, phosphatases, proteases, HDACs) used recombinant protein and specific substrates (fluorescence mostly, some colorimetric and radioactive) and inhibitors, followed by a biochemical separation of substrate and product. All assays for the biochemical HTS were initially run in duplicate at a single concentration (10 uM for CYP450 assays and 25 uM for all others). […]

The target in experiment [10] is human Rho Associated Coiled-coil Containing Protein Kinase 1 (ROCK1), ROCK1 (gene 6093) (UniProt Q13464). Nature of the experiment: NVS_ENZ_hROCK1: NovaScreen (NVS) Enzymatic Assay for human Rho Associated Coiled-coil Containing Protein Kinase 1 (ROCK1) (AID 2283214). In short, it runs like this:
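Compounds first run in duplicate at 25 uM against recombinant human ROCK1, then followed in concentration series. Kinase activity was read 1 h post-dosing by fluorescence with mobility-shift separation, as signal loss relative to DMSO.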

Inconclusive results are not listed. The source made the active and inactive calls. Rule for the calls: active = hit-call score of the fitted dose curve at least 0.9, where 1 is the maximum; inconclusive = response in the unintended direction; inactive = score below 0.9.

human Protein Tyrosine Phosphatase Non-receptor Type 9 (PTPN9), PTPN9 (gene 5780), sequence (P43378 whole entry, looked up): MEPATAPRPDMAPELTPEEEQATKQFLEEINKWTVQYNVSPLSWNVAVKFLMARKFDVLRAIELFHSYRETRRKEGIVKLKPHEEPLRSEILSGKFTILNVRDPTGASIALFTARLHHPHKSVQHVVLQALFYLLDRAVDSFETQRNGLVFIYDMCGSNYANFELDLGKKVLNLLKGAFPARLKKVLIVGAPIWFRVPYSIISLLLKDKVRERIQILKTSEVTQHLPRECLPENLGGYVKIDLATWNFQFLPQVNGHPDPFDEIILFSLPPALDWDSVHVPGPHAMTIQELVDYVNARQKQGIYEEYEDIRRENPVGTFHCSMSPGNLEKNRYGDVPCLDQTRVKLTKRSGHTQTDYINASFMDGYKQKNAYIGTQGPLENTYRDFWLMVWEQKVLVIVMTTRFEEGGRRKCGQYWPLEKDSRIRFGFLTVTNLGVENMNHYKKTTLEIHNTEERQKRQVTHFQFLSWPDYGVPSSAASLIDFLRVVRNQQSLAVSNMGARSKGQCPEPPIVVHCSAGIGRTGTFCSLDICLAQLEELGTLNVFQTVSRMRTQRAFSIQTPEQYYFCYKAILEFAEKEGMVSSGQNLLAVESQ
human Rho Associated Coiled-coil Containing Protein Kinase 1 (ROCK1), ROCK1 (gene 6093), sequence (Q13464 whole entry, looked up): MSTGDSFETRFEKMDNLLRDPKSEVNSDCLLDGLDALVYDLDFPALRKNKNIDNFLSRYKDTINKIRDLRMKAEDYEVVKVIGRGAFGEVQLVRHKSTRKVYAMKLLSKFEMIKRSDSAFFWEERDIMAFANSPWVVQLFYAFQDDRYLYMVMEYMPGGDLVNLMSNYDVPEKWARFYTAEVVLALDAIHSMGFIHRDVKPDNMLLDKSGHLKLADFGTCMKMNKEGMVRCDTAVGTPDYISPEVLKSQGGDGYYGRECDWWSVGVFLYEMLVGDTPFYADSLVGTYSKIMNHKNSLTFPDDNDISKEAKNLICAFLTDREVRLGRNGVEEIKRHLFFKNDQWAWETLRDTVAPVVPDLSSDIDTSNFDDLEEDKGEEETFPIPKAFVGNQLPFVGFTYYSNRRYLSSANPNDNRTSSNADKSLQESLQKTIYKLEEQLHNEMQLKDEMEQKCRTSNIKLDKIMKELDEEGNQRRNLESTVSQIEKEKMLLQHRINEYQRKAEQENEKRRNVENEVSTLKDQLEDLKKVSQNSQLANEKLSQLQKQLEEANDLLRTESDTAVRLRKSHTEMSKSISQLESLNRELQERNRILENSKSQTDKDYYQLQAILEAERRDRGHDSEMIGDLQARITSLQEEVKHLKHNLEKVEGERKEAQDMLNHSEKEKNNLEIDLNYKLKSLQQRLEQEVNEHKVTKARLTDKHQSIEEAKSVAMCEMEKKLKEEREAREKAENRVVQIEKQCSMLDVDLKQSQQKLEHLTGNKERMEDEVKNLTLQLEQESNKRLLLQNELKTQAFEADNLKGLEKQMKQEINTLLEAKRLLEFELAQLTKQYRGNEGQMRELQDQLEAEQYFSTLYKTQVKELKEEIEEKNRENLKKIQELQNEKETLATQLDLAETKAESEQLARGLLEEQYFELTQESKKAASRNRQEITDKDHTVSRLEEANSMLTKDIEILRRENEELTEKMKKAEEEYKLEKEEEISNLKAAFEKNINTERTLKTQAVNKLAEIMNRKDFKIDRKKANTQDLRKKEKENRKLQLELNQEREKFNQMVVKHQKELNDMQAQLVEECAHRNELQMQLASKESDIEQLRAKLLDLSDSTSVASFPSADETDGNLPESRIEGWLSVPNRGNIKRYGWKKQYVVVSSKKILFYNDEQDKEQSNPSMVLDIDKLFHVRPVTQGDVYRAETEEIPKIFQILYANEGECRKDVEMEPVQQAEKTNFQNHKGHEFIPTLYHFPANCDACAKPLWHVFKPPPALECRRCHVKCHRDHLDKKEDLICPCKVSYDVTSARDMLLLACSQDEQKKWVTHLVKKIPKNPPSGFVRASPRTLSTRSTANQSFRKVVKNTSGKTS
human Protein Tyrosine Phosphatase Non-receptor Type 4 (PTPN4), PTPN4 (gene 5775), sequence (P29074 whole entry, looked up): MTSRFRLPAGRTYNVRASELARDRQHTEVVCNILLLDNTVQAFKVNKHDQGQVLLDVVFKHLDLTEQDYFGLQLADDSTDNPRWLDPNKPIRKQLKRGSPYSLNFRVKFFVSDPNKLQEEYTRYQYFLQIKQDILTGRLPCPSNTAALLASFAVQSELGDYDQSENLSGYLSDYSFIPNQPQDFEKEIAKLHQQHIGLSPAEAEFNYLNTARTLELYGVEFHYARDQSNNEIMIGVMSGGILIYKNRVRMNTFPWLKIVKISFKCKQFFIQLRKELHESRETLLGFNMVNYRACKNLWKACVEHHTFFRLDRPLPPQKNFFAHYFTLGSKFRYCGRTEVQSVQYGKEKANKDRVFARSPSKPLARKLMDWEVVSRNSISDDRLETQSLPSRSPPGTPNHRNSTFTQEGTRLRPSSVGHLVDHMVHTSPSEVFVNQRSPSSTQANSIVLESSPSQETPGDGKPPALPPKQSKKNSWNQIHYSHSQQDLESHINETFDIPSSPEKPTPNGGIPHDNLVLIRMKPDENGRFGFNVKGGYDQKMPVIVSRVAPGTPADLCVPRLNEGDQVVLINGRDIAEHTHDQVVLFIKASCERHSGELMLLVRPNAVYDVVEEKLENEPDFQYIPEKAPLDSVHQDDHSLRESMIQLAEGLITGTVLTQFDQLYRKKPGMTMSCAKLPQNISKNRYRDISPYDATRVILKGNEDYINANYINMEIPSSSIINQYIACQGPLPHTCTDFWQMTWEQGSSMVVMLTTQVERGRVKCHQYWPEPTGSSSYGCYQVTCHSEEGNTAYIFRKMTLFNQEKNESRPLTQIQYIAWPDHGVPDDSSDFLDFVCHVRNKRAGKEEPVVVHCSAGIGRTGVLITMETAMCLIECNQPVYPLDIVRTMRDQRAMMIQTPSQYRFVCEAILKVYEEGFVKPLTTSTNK
human Protein Tyrosine Phosphatase Receptor Type M (PTPRM), PTPRM (gene 5797), sequence (P28827 whole entry, looked up): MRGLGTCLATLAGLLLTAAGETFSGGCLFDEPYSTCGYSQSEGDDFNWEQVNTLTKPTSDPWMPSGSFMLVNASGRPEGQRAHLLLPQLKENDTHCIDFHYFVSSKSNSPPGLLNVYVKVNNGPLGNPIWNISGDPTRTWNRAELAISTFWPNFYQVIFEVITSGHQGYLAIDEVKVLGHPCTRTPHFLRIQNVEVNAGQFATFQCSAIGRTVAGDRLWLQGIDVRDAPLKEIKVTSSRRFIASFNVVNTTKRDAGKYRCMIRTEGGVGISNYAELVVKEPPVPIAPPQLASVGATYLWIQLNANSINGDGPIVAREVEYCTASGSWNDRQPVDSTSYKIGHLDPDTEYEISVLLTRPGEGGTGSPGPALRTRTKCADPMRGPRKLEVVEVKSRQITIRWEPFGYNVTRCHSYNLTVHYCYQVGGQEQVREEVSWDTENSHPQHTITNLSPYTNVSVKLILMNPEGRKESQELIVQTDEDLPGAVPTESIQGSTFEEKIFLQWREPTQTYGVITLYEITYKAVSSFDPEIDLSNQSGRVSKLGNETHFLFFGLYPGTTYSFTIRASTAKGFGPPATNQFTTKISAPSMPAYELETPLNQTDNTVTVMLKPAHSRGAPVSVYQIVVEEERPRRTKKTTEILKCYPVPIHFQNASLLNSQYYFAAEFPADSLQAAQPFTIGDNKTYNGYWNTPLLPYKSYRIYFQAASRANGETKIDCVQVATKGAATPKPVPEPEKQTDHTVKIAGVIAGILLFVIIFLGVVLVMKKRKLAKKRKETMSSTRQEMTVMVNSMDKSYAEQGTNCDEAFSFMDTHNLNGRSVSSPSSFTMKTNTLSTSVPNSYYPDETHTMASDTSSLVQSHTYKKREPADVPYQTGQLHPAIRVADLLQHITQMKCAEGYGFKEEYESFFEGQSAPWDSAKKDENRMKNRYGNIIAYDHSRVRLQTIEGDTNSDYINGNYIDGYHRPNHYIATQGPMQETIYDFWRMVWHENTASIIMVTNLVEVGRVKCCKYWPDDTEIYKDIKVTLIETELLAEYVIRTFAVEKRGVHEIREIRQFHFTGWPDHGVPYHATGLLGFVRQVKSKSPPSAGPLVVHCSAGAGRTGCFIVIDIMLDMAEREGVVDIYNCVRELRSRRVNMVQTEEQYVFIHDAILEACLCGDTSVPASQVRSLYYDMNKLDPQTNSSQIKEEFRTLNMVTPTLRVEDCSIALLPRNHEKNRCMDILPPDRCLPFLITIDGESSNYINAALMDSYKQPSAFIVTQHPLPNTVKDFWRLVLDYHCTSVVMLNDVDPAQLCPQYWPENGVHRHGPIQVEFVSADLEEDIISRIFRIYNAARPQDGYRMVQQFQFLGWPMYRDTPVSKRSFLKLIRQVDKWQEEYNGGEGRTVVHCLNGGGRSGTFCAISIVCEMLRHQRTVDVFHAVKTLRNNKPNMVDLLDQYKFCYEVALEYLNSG
human Protein Tyrosine Phosphatase Non-receptor Type 6 (PTPN6), PTPN6 (gene 5777), sequence (P29350 whole entry, looked up): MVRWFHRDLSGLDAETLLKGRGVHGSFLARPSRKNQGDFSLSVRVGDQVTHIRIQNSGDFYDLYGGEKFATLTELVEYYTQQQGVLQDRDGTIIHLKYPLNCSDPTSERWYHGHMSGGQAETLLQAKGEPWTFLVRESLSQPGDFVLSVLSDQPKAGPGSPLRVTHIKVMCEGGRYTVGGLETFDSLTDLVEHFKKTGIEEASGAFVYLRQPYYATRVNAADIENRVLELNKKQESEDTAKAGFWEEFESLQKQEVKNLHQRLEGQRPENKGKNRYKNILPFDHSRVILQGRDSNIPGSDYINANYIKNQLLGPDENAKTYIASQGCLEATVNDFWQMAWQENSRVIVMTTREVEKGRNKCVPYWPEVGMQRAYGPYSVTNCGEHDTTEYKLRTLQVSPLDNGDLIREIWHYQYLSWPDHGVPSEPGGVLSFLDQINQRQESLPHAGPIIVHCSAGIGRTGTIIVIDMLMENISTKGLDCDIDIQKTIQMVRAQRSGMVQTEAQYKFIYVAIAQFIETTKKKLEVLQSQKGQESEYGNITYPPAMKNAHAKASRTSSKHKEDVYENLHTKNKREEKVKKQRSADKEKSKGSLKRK

As for `O=C(O)COc1nc(Cl)c(Cl)cc1Cl`, in experiment [1], the call was inactive.

As for `C=CCC1=C(C)C(OC(=O)C2C(C=C(C)C)C2(C)C)CC1=O` (configuration not stated), the outcome in experiment [2], in experiment [3] and in [4] was inactive. For `O=C(Nc1ccccc1)Nc1ccnc(Cl)c1`, the compound was called inactive in [4].

With `COc1nc(C)nc(NC(=O)NS(=O)(=O)c2ccccc2Cl)n1`, the call in [1], in [5], in experiment [2], in [6] and in [7] was inactive.

The term AC50 denotes the concentration giving half of the maximal activity seen. Regarding `CNC(=S)S`, the compound was classed as inactive in experiment [8], in experiment [1], in [3], in experiment [6] and in experiment [7]. The results for the AC50 in experiment [2] and in [9] were 13.5 µM (active) and 15.5 µM (active), respectively. As for `CCON=C(CC)C1=C(O)CC(c2c(C)cc(C)cc2C)CC1=O` (configuration not stated), in experiment [4], the compound was called inactive. As for `Cc1c(F)c(F)c(COC(=O)C2C(/C=C(\Cl)C(F)(F)F)C2(C)C)c(F)c1F` (configuration not stated), the compound was classed as inactive in experiment [5] and in [2]. In the case of `CCCCNC(=O)OCC#CI`, the compound was called inactive in [8] and in experiment [5]. For `O=C(O)c1nc(Cl)ccc1Cl`, the compound was classed as inactive in [4]. As to `CON(C)C(=O)Nc1ccc(Cl)c(Cl)c1`, in experiment [10], the compound was classed as inactive. On to `CCCCOC(=O)c1ccccc1C(=O)OCCCC`, for which the outcome in experiment [8], in [3] and in experiment [4] was inactive. In the case of `CCNc1nc(Cl)nc(NC(C)C)n1`, the compound was classed as inactive in [6]. With `COc1nc(NC(C)C)nc(NC(C)C)n1`, the outcome in experiment [6] was inactive.

Take `CC(C)(C)c1ccc(CSc2cnn(C(C)(C)C)c(=O)c2Cl)cc1`: the AC50 in experiment [2] is 17 µM (active).

On to `N#Cc1cc(Br)c(O)c(Br)c1`, for which the result in [5], in experiment [2] and in experiment [10] was inactive. Take `CCOP(=S)(OCC)SCn1c(=O)oc2cc(Cl)ccc21`: the compound was classed as inactive in [8]. On to `Fc1ccc(Oc2ccnc3cc(Cl)cc(Cl)c23)cc1`, for which the AC50 in experiment [4] is 17 µM (active). On to `CN(C)C(=S)SSC(=S)N(C)C`, for which, in [9], the result was inactive. Take `CC1COC(Cn2cncn2)(c2ccc(Oc3ccc(Cl)cc3)cc2Cl)O1` (configuration not stated): the result in experiment [10] was inactive.
